Source: PubChem BioAssay (National Center for Advancing Translational Sciences (NCATS))
Lassa entry: qHTS for Inhibitors of binding or entry into cells for Lassa Virus; Potency, µM (highest dose often 49.2 µM), for inactives: at the top dose activity change, negative = inhibition, most hits filed as inhibitors; Lassa virus pseudotyped entry inhibition, cell-based qHTS; AID 720533, 2013; 4.1% of 18,000 active
Marburg entry: qHTS for Inhibitors of binding or entry into cells for Marburg Virus; Potency, µM (top dose mostly 49.2 µM), for inactives: top-dose activity change, negative = inhibition, hits mostly inhibitors; 6.5% of 18,000 active; AID 720532, 2013; Marburg virus pseudotype entry/binding inhibition, cell-based
* hit, by the source's call; u = inconclusive; x = not tested or not shown; ! = repeats disagree; [ ] = another dose, or the depositor's remark. An excerpt weighted towards active compounds, which were near 8.6% of everything screened. Calls come from the whole dose curve; tested in HEK293 cells. % is set by controls: 0 for no effect and ±100 for the full control effect; potency is the fitted concentration of half-maximal effect.

SMILES	Lassa entry	Marburg entry
CN[C@@H](C)Cc1ccccc1	-9%[107 µM]	1%[107 µM]
CCCCn1c(C)cc2c(c1=O)[C@H]1O[C@](c3ccsc3)(Cc3cc(OC)c(OC)cc31)O2	4%[8.59 µM]	u
COC(=O)CC=C[C@@H](C)[C@@H](C=NOC[C@@H](C)[C@H](OCc1ccccc1)C(C)C)NS(=O)(=O)c1ccc(C)cc1	x	-14%[8.59 µM]
NC(=NCCCCCCN=C(N)/N=C(\N)Nc1ccc(Cl)cc1)/N=C(\N)Nc1ccc(Cl)cc1	10µM*!	u
N#CC(C#N)=Cc1ccc([N+](=O)[O-])c(O)c1	u	16µM*!
O=[N+]([O-])c1ccc(/C=N\O)o1	-2%	16%
CCCCCCCCCCCC[n+]1ccc2ccccc2c1	8.9µM*	11µM*
O=C(c1cccs1)N1C[C@@H](O)[C@@H](n2cc(C3CC3)nn2)C[C@@H]1c1ccc(Cl)cc1	x	7%
C=C(C#Cc1ccc(OC)cc1)CCN1C=C(C(=O)OCC)C(c2ccccc2)NC1=O (stereo not drawn)	32%[8.59 µM]	6%[8.59 µM]
ClC1=C(Cl)C(Cl)(C2(Cl)C(Cl)=C(Cl)C(Cl)=C2Cl)C(Cl)=C1Cl	u	3.2µM*
CN(C)c1ccc(C(=C2C=CC(=[N+](C)C)C=C2)c2ccccc2)cc1	2.2µM*	1.4µM*!
COc1ccc(C(=O)Nc2ccccc2CCC2CCCCN2C)cc1 (stereo not drawn)	2%	u
Cc1ccc(C(=O)NC2CC2)cc1-c1ccc2[nH]ncc2c1	x	-9%
N#Cc1cccc(Nc2nccc(-c3cnn4ncccc34)n2)c1	x	0.025µM*
COc1ccc(CN2CCOc3ccc(CN4CCN(CCO)CC4)cc3C2)c2ccccc12	u	11µM*
CCc1ccc2c(c1)N(CC(C)CN(C)C)c1ccccc1S2 (stereo not drawn)	18µM*	14µM*
COc1ccc(-c2oc3cc(OC)c(OC(C)=O)c(OC)c3c(=O)c2OC)cc1OC(C)=O	0.32µM*	1%
CCCCCCN1C[C@@H](O)[C@H](n2cc(COC(=O)c3ccccc3)nn2)C[C@H]1c1ccc(Cl)cc1	-24%	-12%
COc1cc2c(cc1OC)[C@@H]1O[C@](CCCCN3C(=O)c4ccccc4C3=O)(C2)OC2=C1C(=O)CCC2	x	-17%[8.59 µM]
O=C(c1cccs1)N1C[C@@H](O)[C@@H](n2cc(C3CC3)nn2)C[C@@H]1c1ccccc1	13%	-21%
CN1CCC(C(=O)Nc2n[nH]c3nnc(-c4ccccc4)cc23)CC1	16%	u
COc1cccc(CS(=O)(=O)c2ccccc2)c1	2%	10%
O=C1N(Cc2ccc(Br)cc2)c2cccc(Br)c2[C@@]12O[C@H](COc1ccccc1)CC1=CCCC12 (stereo partly drawn)	-18%[8.59 µM]	11%[8.59 µM]
Cc1ccc(CN2C[C@H](Sc3ccccn3)C[C@H]2C(=O)Nc2ccc3sc(C)nc3c2)cc1	-13%	u
C[C@@H]1C/C=C/C=C/C=C/C=C/[C@H](O[C@@H]2O[C@H](C)[C@@H](O)[C@H](N)[C@@H]2O)C[C@@H]2O[C@](O)(C[C@@H](O)C[C@H]3O[C@@H]3/C=C/C(=O)O1)C[C@H](O)[C@H]2C(=O)O	1%[17.8 µM]	-3%
SMILES	Lassa entry	Marburg entry
COc1cc(C(=O)OC2C[C@H]3CC[C@@H](C2)N3C)ccc1O (stereo partly drawn)	2%[17.8 µM]	5%[17.8 µM]
Cc1ccc(S(=O)(=O)N2CCCN(S(=O)(=O)c3ccccc3Br)CC2)cc1	x	35%
Cc1ccc(NC(=O)c2ccoc2)cc1-c1ccc(C(=O)NCC2CC2)cc1	u	0%
COC(=O)c1ccc(CN2C(=O)[C@@]3(CC(C)=C[C@@H](COc4ccccc4)O3)c3ccccc32)cc1	-15%[8.59 µM]	21%[8.59 µM]
C=CCOC(=O)N[C@H](C(C(=O)OC)=C(C)NCc1ccccc1)c1ccc(Br)cc1	-3%[8.59 µM]	7%[8.59 µM]
CC(=O)N[C@@H](CSC(=O)[C@]1([C@@H](O)C(C)C)NC(=O)[C@H](C)[C@@H]1O)C(=O)O	3.5µM*	u
CN(C)CCCn1cc(C2=C(c3c[nH]c4ccccc34)C(=O)NC2=O)c2ccccc21	u	7.1µM*
CC#CC(=O)Nc1cc2c(Nc3ccc(F)c(Cl)c3)ncnc2cn1	-2%	-16%
CN(C)c1ccc2c(-c3ccccc3)c3ccc(=[N+](C)C)cc-3oc2c1	3.2µM*	2.5µM*
O=C(O)[C@@H](O)[C@H](O)[C@H](O)[C@@H](O)C(=O)O (tested in a mixture with another compound)	-15%	15%
CC(CC(c1ccccc1)c1ccccc1)NC(C)(C)C (stereo not drawn)	u	13µM*
COc1ccc([C@]23Cc4cc(C#N)ccc4[C@H](O2)C2=C(CC4(CCCCC4)OC2=O)O3)cc1	-23%[8.59 µM]	1%[8.59 µM]
COCC=CC1=CC2=CC(=O)C(C)(OC(=O)c3cnc4ccccc4n3)C(=O)C2=CN1CC(C)C (stereo not drawn)	7%[8.59 µM]	7%[8.59 µM]
C=C1Cc2c(Cl)cc3[nH]c4c5c3c2[C@@]2(O)[C@@H]1C[C@@H]2C(C)(C)O[C@H]5[C@@H]1CC[C@@]2(O)[C@@]35O[C@@H]3[C@@H](O)[C@@H](C(=O)O)O[C@H]5CC[C@]2(C)[C@@]41C	28µM*	u
O[C@H]1CN(CC2CCCCC2)[C@@H](c2ccc(Cl)cc2)C[C@H]1n1cc(-c2ccc(F)cc2)nn1	-7%	u
COc1cc(N)c(Cl)cc1C(=O)CCC1CCN(CCNS(C)(=O)=O)CC1	u	32µM*!
O=C1c2ccccc2C(=O)N1CCCC[C@]12Cc3ccccc3[C@H](O1)c1c(c3ccccc3oc1=O)O2	-5%[8.59 µM]	-29%[8.59 µM]
C=C[C@]1(C)C[C@@H](OC(=O)CSCCN(CC)CC)[C@]2(C)[C@H](C)CC[C@]3(CCC(=O)[C@H]32)[C@@H](C)[C@@H]1O	-11%	u
CC(=O)OC[C@H]1O[C@H](C#Cc2ccc(C(C)(C)C)cc2)C=C[C@H]1OC(C)=O	-26%[8.59 µM]	u
O=C1NC(=O)c2c1c1c3ccccc3n3c1c1c2c2ccccc2n1C1CCC3O1	u	1.1µM*
CCN1C(=NCc2ccc3c(c2)OCO3)N[C@@H](c2ccccc2)[C@H](C(=O)OC)[C@H]1C	-11%[8.59 µM]	u
COc1ccc(OC[C@@H]2CC3[C@@H](CC[C@@H](C)[C@H]3c3ccc(Br)cc3)C(=O)O2)cc1 (stereo partly drawn)	6%[8.59 µM]	-5%[8.59 µM]
CN1CCOC(c2ccccc2)c2ccccc2C1 (stereo not drawn)	u	11µM*!
COc1ccc2c(c1)[C@@]1(OCCC=C[C@@H]1C)C(=O)N2Cc1ccc(Br)cc1	-21%[8.59 µM]	5%[8.59 µM]
COc1ccc(F)c(CN2CCOc3ccc(CN4CCC(Oc5cccnc5)CC4)cc3C2)c1	6%	u
SMILES	Lassa entry	Marburg entry
C[C@H]1CC[C@H]2C(=O)N(Cc3cccc([N+](=O)[O-])c3)C[C@H](O)CN2[C@H]1c1cccc(Br)c1	8%[8.59 µM]	-16%[8.59 µM]
O=C(NC1CC1)c1ccc(NC(=O)C2CCC2)cc1	20%	19%
C[C@@H](Cc1ccccc1)NCCC(c1ccccc1)c1ccccc1	u	7.9µM*
C=C1C(O)C2OC3(CCC(/C=C/C(C)C4CC(C)=CC5(OC(CC(C)(O)C(=O)O)CCC5O)O4)O3)CCC2OC1C(O)CC(C)C1OC2(CCCCO2)CCC1C (stereo not drawn)	u	0.15µM*
Brc1c(Br)c(Br)c2[nH]cnc2c1Br	9%	-22%
O=c1cc(-c2ccccc2)oc2cc(O[C@@H]3O[C@H](CO)[C@@H](O)[C@H](O)[C@H]3O)c(O)c(O)c12	-22%	3.5µM*
